{"source": "PubChem BioAssay AID720553", "about": "(National Center for Advancing Translational Sciences (NCATS), 2013)", "note": "About 3,300 (0.97%) of roughly 340,000 compounds were called active. This is one part of a sample in which actives are shown more often than they occur. Values without a mark were called inactive.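 The calls were made as follows: active = maximum activity change below -70%; inconclusive = maximum activity change from -70% to -50%; inactive = maximum activity change above -50%.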 % is scaled to controls: 0 for no effect and ±100 for the full control effect."}
{"test_system": "Potassium voltage-gated channel subfamily H member 2, brain isoform KCNH2 3.1 (human)", "test": "qHTS for Inhibitors of KCHN2 3.1: Mutant qHTS", "details": "U2OS KCNH2 3.1, thallium flux FluxOr; stronger effect = lower value", "text": "Many antipsychotic drugs that inhibit the neurotransmitter dopamine also bind to hERG1 channel which might help explain their antipsychotic activity but also produces cardiac side effects. The discovery of the novel KCNH2 3.1 isoform offers a potential new target for the development of antipsychotic drugs without cardiac side effects. This proposal will use a high throughput thallium flux assay developed for KCNH2 to screen compounds that modulate the activity of KCNH2 3.1. The wild type KCNH2 channel will also be screened in parallel to help define the selective modulators of this KCNH2 3.1 potassium channel. The resulting compounds will be validated in electrophysiology experiments. The availability of animal models will allow future testing in vivo for effects on memory and other aspects of animal physiology linked with psychosis. NIH Chemical Genomics Center [NCGC] NIH Molecular Libraries Probe Centers Network [MLPCN] MLPCN Grant: MH096539 Assay Submitter (PI): James Barrow, Johns Hopkins University, Lieber Institute for Brain Development\nU2OS cells were resuspended in cell media containing 10% fetal calf serum (FCS) at a concentration of 2 million cells / mL. The solution was treated with the mutant (3.1) virus at 1.77 x 10^8 / mL and allowed to incubate at room temperature in the dark. After 4 hours of incubation, DMEM + 10% fetal bovine serum (FBS) was added to the cell solution. Three microliter was then dispensed into a 1536 tissue culture treated black assay plates which were incubated overnight at 37 C. Two microliter of loading buffer (HBSS + HEPES + Red40 dye quencher + FluxOr dye) was added and the assay plates were incubated for 45 min at room temperature in the dark. […] A stimulation buffer was added to the plate and the second kinetic read (2 min) was obtained. The rate constant was calculated from the kinetic reads and normalized to the positive and negative DMSO controls."}
{"smiles": "CC(C)c1ccc(OCC(=O)N2CCCN(C)CC2)cc1", "activity change": "10.3%"}
{"smiles": "COC(=O)CN1C(=O)C2(C(C(=O)OC)=C(N)Oc3ccccc32)C2=C1CC(C)(C)CC2=O", "note": "(stereo not given)", "activity change": "-17.7%"}
{"smiles": "CC1(C)C(c2ccccc2)=NC(c2cccnc2)=[N+]1[O-]", "activity change": "0.45%"}
{"smiles": "COc1ccc2[nH]c3c(c2c1)CCN[C@H]3C", "activity change": "2.31%"}
{"smiles": "c1ccc(C2NCc3ccccc3-n3cccc32)cc1", "note": "(stereo not given)", "activity change": "12.2%"}
{"smiles": "CSC1=NP(=S)(SC)N(C)c2nc3n(c21)CCC3", "note": "(stereo not given)", "activity change": "-5.66%"}
{"smiles": "CC(C)c1ccc(OCC(=O)N2CCN(C)CC2)c(Br)c1", "activity change": "-93.1% (active)"}
{"smiles": "CN1CCN(C(=O)COc2ccc(C(C)(C)C)cc2Br)CC1", "activity change": "-2.07%"}
{"smiles": "COC(=O)C1=C(c2ccc(F)cc2OCc2ccccc2)C[C@@H]2CC[C@H]1N2C(=O)NCc1ccc(C(C)(C)C)cc1", "activity change": "-19.4%"}
{"smiles": "CCOC(=O)C1(c2ccccc2)CCN(CC(O)c2ccc(NC(C)=O)cc2)CC1", "note": "(stereo not given)", "activity change": "-5.82%"}
{"smiles": "COc1ccc(C(=O)C2CCCN(Cc3ccc(C)s3)C2)cc1OC", "note": "(stereo not given)", "activity change": "-13%"}
{"smiles": "Cc1cc(C)cc(NC(=S)NC2CC3CCCC(C2)N3Cc2cccs2)c1", "note": "(stereo not given)", "activity change": "-73.1% (active)"}
{"smiles": "Cc1ncoc1C(=O)NCC1=C(c2cccc3ccccc23)C[C@@H]2CC[C@H]1N2Cc1ccco1", "activity change": "-7.12%"}
{"smiles": "CC1=CC(=Cc2sc3ccccc3[n+]2C)C=C(C)O1", "activity change": "-4.47%"}
{"smiles": "CC(=O)NC(=O)NC(C)Cc1ccccc1", "note": "(stereo not given)", "activity change": "-18.9%"}
{"smiles": "CN(C)c1nc(N(C)C)nc(N(C#N)CCCl)n1", "activity change": "-8.4%"}
{"smiles": "Cn1c(O)c(C=Nc2ccc3c(c2)CCC3)c(=O)n(C)c1=O", "activity change": "-17.3%"}
{"smiles": "CC1C2Cn3c(nc4ccccc43)C1N(C)O2", "note": "(stereo not given)", "activity change": "20.5%"}
{"smiles": "COC(=O)C1=C(c2ccc(F)cc2OCc2ccccc2)C[C@@H]2CC[C@H]1N2C(=O)NCc1ccc2[nH]ccc2c1", "activity change": "1.25%"}
{"smiles": "CCN1c2nc3c(C)cccn3c(=O)c2CC2(C(=O)N(C)C(=O)N(C)C2=O)C1C", "note": "(stereo not given)", "activity change": "-4.08%"}
{"smiles": "COC(=O)C1=C(c2ccc(C(C)=O)cc2)C[C@@H]2CC[C@H]1N2C(=O)NCCNC(C)=O", "activity change": "21.5%"}
{"smiles": "COc1cccc(CN2CCCC(C(=O)c3ccccc3SC)C2)c1O", "note": "(stereo not given)", "activity change": "-72.3% (active)"}
{"smiles": "COC(=O)C1=C(c2ccc(F)cc2OCc2ccccc2)C[C@@H]2CC[C@H]1N2C(=O)NCc1ccc(OC)c(OC)c1", "activity change": "-73.8% (active)"}
{"smiles": "c1ccc(CCNC2CCCCCC2)cc1", "activity change": "12.5%"}
{"smiles": "OCC#CC[N+]1(CC#Cc2ccccc2)CCCC1", "activity change": "13.7%"}
{"smiles": "NC(=O)Cn1cc(C(=O)c2ccccc2F)c2ccccc21", "activity change": "3.8%"}
{"smiles": "CC(=C1C(=O)c2ccccc2C1=O)N1CCN(CCN=Cc2c(O)n(C)c(=O)n(C)c2=O)CC1", "activity change": "10.3%"}
{"smiles": "CC1CC=CCC12C(=O)NC(=S)NC2=O", "note": "(stereo not given)", "activity change": "10.6%"}
{"smiles": "CCOC(=O)C1(Cc2ccc(Cl)cc2)CCN(C(C)CCn2cccn2)CC1", "note": "(stereo not given)", "activity change": "-115% (active)"}
{"smiles": "COP(=O)(OC)C(NC(=O)c1ccc(C)cc1)C(Cl)(Cl)Cl", "note": "(stereo not given)", "activity change": "10.5%"}
{"smiles": "O=c1c2ccccc2nc(/C=C/c2ccc(F)cc2)n1-c1ccccc1O", "activity change": "-2.48%"}
{"smiles": "CC(=CCOc1ccc2ccc(=O)oc2c1)C1=CC(=O)C(C)(C)O1", "activity change": "4.08%"}
{"smiles": "CNC(=O)O/N=C(\\N)Cc1csc2ccc(Cl)cc12", "activity change": "4.55%"}
{"smiles": "CC(Cc1ccccc1)NCCC(c1ccccc1)c1ccccc1", "note": "(stereo not given)", "activity change": "-112% (active)"}
{"smiles": "CSc1ccc(C(=O)C2CCCN(Cc3ccn[nH]3)C2)cc1", "note": "(stereo not given)", "activity change": "-19%"}
{"smiles": "CCOC(=O)C1(CCc2ccccc2)CCN(Cc2ccco2)CC1", "activity change": "-96.9% (active)"}
{"smiles": "N#Cc1ccc(Cn2cc(C(=O)c3ccco3)c3ccccc32)cc1", "activity change": "-80.8% (active)"}
{"smiles": "c1ccc(CCN2CCC3(CC2)OCCO3)cc1", "activity change": "-0.723%"}
{"smiles": "COc1cc(OC)cc(C2(C#N)CCN(C)CC2)c1", "activity change": "5.57%"}
{"smiles": "CC(Cc1ccccc1)NC=O", "note": "(stereo not given)", "activity change": "13.6%"}
